{"source": "paper PMC4336329", "about": "(PLoS ONE, 2015)", "note": "In all, about 310,000 compounds went through this assay and about 14,000 (4.5%) showed an effect of 50% or more. The effect is printed as a negative number. This is one part of a sample in which strong results are shown more often than they occur.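 Note: peak tail current of the secondary pulse compared with the same well before compound.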", "data": [{"target": "human ether-à-go-go-related gene (hERG) potassium channel (human, UniProt Q12809)", "sequence (Q12809 whole entry, looked up)": "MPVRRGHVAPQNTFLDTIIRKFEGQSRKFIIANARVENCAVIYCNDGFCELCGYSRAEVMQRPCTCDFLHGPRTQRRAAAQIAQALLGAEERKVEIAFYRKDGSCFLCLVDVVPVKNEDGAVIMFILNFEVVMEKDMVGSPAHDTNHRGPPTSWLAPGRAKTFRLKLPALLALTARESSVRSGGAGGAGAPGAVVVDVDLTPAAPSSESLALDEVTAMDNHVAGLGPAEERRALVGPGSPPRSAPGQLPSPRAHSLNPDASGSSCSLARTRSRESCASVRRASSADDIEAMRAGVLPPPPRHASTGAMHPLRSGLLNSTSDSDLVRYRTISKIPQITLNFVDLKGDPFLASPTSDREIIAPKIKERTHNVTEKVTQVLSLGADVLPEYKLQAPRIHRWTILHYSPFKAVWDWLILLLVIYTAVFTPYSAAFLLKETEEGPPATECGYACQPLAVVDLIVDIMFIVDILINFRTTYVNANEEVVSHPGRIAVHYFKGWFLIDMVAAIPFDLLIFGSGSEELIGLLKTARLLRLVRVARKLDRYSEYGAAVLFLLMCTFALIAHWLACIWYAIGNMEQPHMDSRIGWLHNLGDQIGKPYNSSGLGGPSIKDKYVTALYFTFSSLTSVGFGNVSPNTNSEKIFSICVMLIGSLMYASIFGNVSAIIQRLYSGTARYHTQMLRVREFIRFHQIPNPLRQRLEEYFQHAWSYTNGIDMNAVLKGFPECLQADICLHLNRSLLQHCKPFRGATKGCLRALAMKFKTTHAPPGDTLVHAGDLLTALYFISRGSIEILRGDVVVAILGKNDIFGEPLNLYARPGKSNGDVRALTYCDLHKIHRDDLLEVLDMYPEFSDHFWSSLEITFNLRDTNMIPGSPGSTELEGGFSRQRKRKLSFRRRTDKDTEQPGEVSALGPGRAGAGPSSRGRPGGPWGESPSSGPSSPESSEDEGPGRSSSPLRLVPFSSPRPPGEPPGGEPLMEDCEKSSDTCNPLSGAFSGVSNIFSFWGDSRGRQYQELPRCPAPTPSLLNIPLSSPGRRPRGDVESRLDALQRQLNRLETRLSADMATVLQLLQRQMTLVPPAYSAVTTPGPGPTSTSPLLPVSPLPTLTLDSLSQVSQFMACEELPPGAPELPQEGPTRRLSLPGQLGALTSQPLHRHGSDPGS", "assay": "primary screen, population patch clamp on CHO cells stably expressing hERG; higher = less effect of the substance", "units": {"hERG current change (%, negative = inhibition) at 10uM": "%"}, "values": [{"smiles": "CC(=O)c1ccc(NC(=O)C2CCCN2S(=O)(=O)c2cccc3cccnc23)cc1", "note": "(stereo not drawn)", "hERG current change (%, negative = inhibition) at 10uM": 7.11}, {"smiles": "Cc1ccc(OCc2cc(C(=O)NC(C)Cc3cccnc3)no2)cc1C", "note": "(stereo not drawn)", "hERG current change (%, negative = inhibition) at 10uM": -91}, {"smiles": "CC(C)c1ccc(N(CCc2ccccn2)C(=O)C(C)(C)C)cc1", "hERG current change (%, negative = inhibition) at 10uM": -5.99}, {"smiles": "O=C(O)C(=O)O.O=[N+]([O-])c1cccc(CN2CCN(Cc3ccc(Cl)cc3)CC2)c1", "hERG current change (%, negative = inhibition) at 10uM": -70.8}, {"smiles": "CC(=O)c1ccc(NC(=S)N2CCN(C(=S)Nc3ccc(C(C)=O)cc3)C(C)C2)cc1", "note": "(stereo not drawn)", "hERG current change (%, negative = inhibition) at 10uM": 20.6}, {"smiles": "c1ccc(-n2nnc3ccccc32)nc1", "hERG current change (%, negative = inhibition) at 10uM": 3.7}, {"smiles": "O=C(COc1ccc(-n2cnnn2)cc1)Nc1cccc(Cl)c1Cl", "hERG current change (%, negative = inhibition) at 10uM": 16.8}, {"smiles": "Cc1ccc(S(=O)(=O)N2CCN(S(C)(=O)=O)C2c2ccccc2)cc1", "note": "(stereo not drawn)", "hERG current change (%, negative = inhibition) at 10uM": -37.2}, {"smiles": "O=C(Cc1ccc([N+](=O)[O-])cc1)N/N=C/c1ccco1", "hERG current change (%, negative = inhibition) at 10uM": -15.3}, {"smiles": "S=C1NCN(CCc2ccccc2)CN1Cc1ccccc1", "hERG current change (%, negative = inhibition) at 10uM": 14.8}, {"smiles": "Cc1ccccc1C(=O)Nn1cnnc1", "hERG current change (%, negative = inhibition) at 10uM": 3.49}, {"smiles": "O=C(/C=C/c1ccccc1)N/C(=C/c1ccccc1)C(=O)NCCCO", "hERG current change (%, negative = inhibition) at 10uM": -7.96}, {"smiles": "O=C(c1ccc(NS(=O)(=O)c2cccc([N+](=O)[O-])c2)cc1)N1CCCCCC1", "hERG current change (%, negative = inhibition) at 10uM": -23.1}, {"smiles": "CN1CCCN(c2ccc([N+](=O)[O-])cc2)CC1", "hERG current change (%, negative = inhibition) at 10uM": -66}, {"smiles": "CN1C(c2ccc(F)cc2)=CS/C1=C(\\C#N)c1nnc2n1-c1ccccc1SC2", "hERG current change (%, negative = inhibition) at 10uM": -45.5}, {"smiles": "COc1cc(C(=S)N2CCOCC2)cc(OC)c1OC(=O)c1ccc([N+](=O)[O-])cc1[N+](=O)[O-]", "hERG current change (%, negative = inhibition) at 10uM": -4.69}, {"smiles": "Cc1nc2ncnn2c(N2CCCC(C(=O)Nc3ccc4c(c3)CCC4)C2)c1C", "note": "(stereo not drawn)", "hERG current change (%, negative = inhibition) at 10uM": -53}, {"smiles": "CCCCc1oc2c(c(=O)c1C)C(=O)CC(c1ccccc1)C2", "note": "(stereo not drawn)", "hERG current change (%, negative = inhibition) at 10uM": -59.8}, {"smiles": "Cc1ccc2c(CN3CCOCC3)cc(=O)oc2c1", "hERG current change (%, negative = inhibition) at 10uM": -27.6}, {"smiles": "COc1cc2c(cc1OC)C(C)N(C(=O)C(NC(=O)c1ccccc1)C(C)C)CC2", "note": "(stereo not drawn)", "hERG current change (%, negative = inhibition) at 10uM": 7.1}, {"smiles": "COc1ccc(C2/C(=C(/O)c3ccc(Br)cc3)C(=O)C(=O)N2C)cc1", "note": "(stereo not drawn)", "hERG current change (%, negative = inhibition) at 10uM": -12.7}, {"smiles": "Cc1nn(-c2ccccc2)c2c1C1(C(=O)Nc3ccccc31)N1C(=N2)Sc2ccccc21", "note": "(stereo not drawn)", "hERG current change (%, negative = inhibition) at 10uM": 0.952}, {"smiles": "Cn1c(Br)nc2c1c(=O)n(Cc1ccccc1)c(=O)n2C", "hERG current change (%, negative = inhibition) at 10uM": -10.2}, {"smiles": "CCOc1ccc(C(=O)Nn2cnnc2)cc1OCC", "hERG current change (%, negative = inhibition) at 10uM": -70.4}, {"smiles": "COc1ccc(SCCN2CC[C@@H](NC(=O)OCc3ccccc3)CCC2=O)cc1", "hERG current change (%, negative = inhibition) at 10uM": -54.4}, {"smiles": "Cl.O=C(NCCCn1ccnc1)c1ccc(N2CCCCCC2)c([N+](=O)[O-])c1", "hERG current change (%, negative = inhibition) at 10uM": -64}, {"smiles": "Cn1c2ccccc2c2nnc(NN)nc21", "hERG current change (%, negative = inhibition) at 10uM": 12.2}, {"smiles": "COc1ccc(C(NC(=O)CNC(C)=O)C(=O)Nc2ccc(C(C)C)cc2)cc1", "note": "(stereo not drawn)", "hERG current change (%, negative = inhibition) at 10uM": -5.76}, {"smiles": "CN1Cc2c(N3CCOCC3)nc3sc(C#N)c(N)c3c2CC1(C)C", "hERG current change (%, negative = inhibition) at 10uM": -8.57}, {"smiles": "CCN(CC)c1ncnc2sc(C(=O)N3CCN(c4ccccc4)CC3)c(C)c12", "hERG current change (%, negative = inhibition) at 10uM": -50.2}, {"smiles": "OCCCNc1nc(-c2ccc(Br)cc2)nnc1-c1ccc(Cl)cc1", "hERG current change (%, negative = inhibition) at 10uM": -52.3}, {"smiles": "CC(=O)Nc1ccc(S(=O)(=O)N[C@@H](C)C(=O)N2CCN(C/C=C/c3ccccc3)CC2)cc1", "hERG current change (%, negative = inhibition) at 10uM": -31.8}, {"smiles": "CCc1nc(N2CCN(S(=O)(=O)c3ccc(Br)cc3)CC2)c2c(C)c(C)sc2n1", "hERG current change (%, negative = inhibition) at 10uM": -32}, {"smiles": "CC1C(C#N)=C(N)OC2=C1C(=O)CC(C)(C)C2", "note": "(stereo not drawn)", "hERG current change (%, negative = inhibition) at 10uM": 9.35}, {"smiles": "CCCn1c(=O)c2sccc2n2c(CCCC(=O)NCc3cccnc3)nnc12", "hERG current change (%, negative = inhibition) at 10uM": 19.2}, {"smiles": "O=C(CCc1ccncc1)N1CCCC(Nc2ccc(F)cc2)C1", "note": "(stereo not drawn)", "hERG current change (%, negative = inhibition) at 10uM": -13.9}, {"smiles": "COC(=O)CCCC1=CC2=C(c3ccccc3)C(=O)C(C)(OC(=O)C3CCCC3)C(=O)C2=CN1Cc1ccc(OC)cc1", "note": "(stereo not drawn)", "hERG current change (%, negative = inhibition) at 10uM": -4.26}, {"smiles": "O=c1[nH]c(=S)c2ncn(-c3ccccc3)c2[nH]1", "hERG current change (%, negative = inhibition) at 10uM": 11.7}, {"smiles": "CCOCCCNC(=S)Nc1ccc2nc(N3CCOCC3)cc(C)c2c1", "hERG current change (%, negative = inhibition) at 10uM": -7.68}, {"smiles": "COc1ccc(-n2nc3c(c2NC(=O)CCCCl)CSC3)cc1", "hERG current change (%, negative = inhibition) at 10uM": -1.78}, {"smiles": "Cc1c(OCC(F)(F)F)ccnc1CSc1nc2ccccc2[nH]1", "hERG current change (%, negative = inhibition) at 10uM": 20.6}, {"smiles": "Cc1occc1-c1nnc(SCC(=O)NC2CCCC2)n1-c1ccccc1", "hERG current change (%, negative = inhibition) at 10uM": -74.8}, {"smiles": "CC1CCN(CCn2c(=S)[nH]c3cc4c(cc3c2=O)OCO4)CC1", "hERG current change (%, negative = inhibition) at 10uM": -27.4}, {"smiles": "COc1ccc2nc(NC(=O)C34CC5CC(CC(NC(C)=O)(C5)C3)C4)sc2c1", "hERG current change (%, negative = inhibition) at 10uM": -11.1}, {"smiles": "COc1ccc(C(CNC(=O)c2ccc(OCc3ccccc3)cc2)N2CCOCC2)cc1", "note": "(stereo not drawn)", "hERG current change (%, negative = inhibition) at 10uM": -18.1}, {"smiles": "Fc1cccc(-c2cc3nc4c(c(N5CCOCC5)n3n2)CCCC4)c1", "hERG current change (%, negative = inhibition) at 10uM": -24.1}, {"smiles": "CCCCn1nc(NC(=O)CCC)c2cc3cc(OC)ccc3nc21", "hERG current change (%, negative = inhibition) at 10uM": -3.42}, {"smiles": "OC1(c2ccc(Cl)cc2)CCN(Cc2cn[nH]c2-c2ccc(F)cc2)CC1", "hERG current change (%, negative = inhibition) at 10uM": -68.7}, {"smiles": "COc1cc2[nH]c(=O)n(CCCCCC(=O)N3CC=C(c4ccccc4)CC3)c(=O)c2cc1OC", "hERG current change (%, negative = inhibition) at 10uM": -20}, {"smiles": "Cc1cccnc1NC(=O)c1ccc(S(=O)(=O)N2CCC(C)CC2)cc1", "hERG current change (%, negative = inhibition) at 10uM": -12.3}, {"smiles": "CCOc1ccccc1N(CC(=O)Nc1ccc(OC)cc1OC)S(=O)(=O)c1ccccc1", "hERG current change (%, negative = inhibition) at 10uM": 14.6}, {"smiles": "O=C(CSc1nnc(-c2ccco2)o1)NCC(=O)c1ccccc1", "hERG current change (%, negative = inhibition) at 10uM": -4.72}, {"smiles": "Cc1nc(NC(=O)c2ccccc2)sc1-c1csc(NCCc2ccccc2)n1", "hERG current change (%, negative = inhibition) at 10uM": 12}, {"smiles": "O=C(O)CCCN1C(=O)C2C3c4ccccc4C(c4ccccc43)[C@@H]2C1=O", "note": "(stereo partly drawn)", "hERG current change (%, negative = inhibition) at 10uM": 13}, {"smiles": "Nn1c(COc2ccccc2F)nnc1SCC(=O)NC1CCS(=O)(=O)C1", "note": "(stereo not drawn)", "hERG current change (%, negative = inhibition) at 10uM": -7.72}, {"smiles": "CN(CC(=O)NC1CCN(Cc2ccccc2)CC1)S(=O)(=O)c1ccc(Cl)cc1", "hERG current change (%, negative = inhibition) at 10uM": -40.2}, {"smiles": "Cn1cnnc1SCC(=O)Nc1cc(S(=O)(=O)N2CCCCCC2)ccc1Cl", "hERG current change (%, negative = inhibition) at 10uM": -17.8}, {"smiles": "O=C(O)C1CCN(C(=O)COc2ccc(Br)cc2)CC1", "hERG current change (%, negative = inhibition) at 10uM": 38}, {"smiles": "Cc1ccccc1CN(c1ccc(C(=O)Nc2cccnc2)cc1)S(C)(=O)=O", "hERG current change (%, negative = inhibition) at 10uM": -9.59}, {"smiles": "CC(=O)N1CCN(CC(O)COc2ccc(Br)cc2)CC1.O=C(O)C(=O)O", "note": "(stereo not drawn)", "hERG current change (%, negative = inhibition) at 10uM": -10.7}, {"smiles": "CCc1nc2c(sc3nc4c(cc32)COC(C)(C)C4)c(=O)n1CCN(CC)CC", "hERG current change (%, negative = inhibition) at 10uM": -38.1}, {"smiles": "Brc1ccc(-c2nnc3n2-c2ccccc2CC3)cc1", "hERG current change (%, negative = inhibition) at 10uM": -41.3}, {"smiles": "O=C(NCCN1CCOCC1)c1ccc(Cl)nc1Cl", "hERG current change (%, negative = inhibition) at 10uM": -2.02}, {"smiles": "Br.N=c1n(CC(=O)c2ccc(Br)s2)c2ccccc2n1Cc1ccccc1", "hERG current change (%, negative = inhibition) at 10uM": -61.7}, {"smiles": "CCCCOc1ccc(C(O)(CCC)CCN2CCOCC2)cc1", "note": "(stereo not drawn)", "hERG current change (%, negative = inhibition) at 10uM": -51.2}, {"smiles": "O=C(CN(Cc1ccco1)C(=O)CNS(=O)(=O)c1ccc(F)cc1)NCc1ccco1", "hERG current change (%, negative = inhibition) at 10uM": -8.87}]}]}
